# Assay outcomes (PubChem BioAssay)
# Only some compounds are listed: those with a hit (about 11% of all), similar ones and a draw of the others.
# AmpC inh no detg: qHTS Inhibitors of AmpC Beta-Lactamase (assay without detergent) | Potency, µM (highest dose often 57.1 µM), without a hit: at the highest dose activity change, negative = inhibition, usual class: inhibitors | P00811 | AmpC nitrocefin hydrolysis, absorbance 480 nm, 0.0001% Triton | 330,000 compounds, 0.52% hits;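 further: plate controls were no compound for no effect and no enzyme for full effect; nearly all actives have a fitted effect of over 20% in size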
# Target sequence (P00811 whole entry, looked up): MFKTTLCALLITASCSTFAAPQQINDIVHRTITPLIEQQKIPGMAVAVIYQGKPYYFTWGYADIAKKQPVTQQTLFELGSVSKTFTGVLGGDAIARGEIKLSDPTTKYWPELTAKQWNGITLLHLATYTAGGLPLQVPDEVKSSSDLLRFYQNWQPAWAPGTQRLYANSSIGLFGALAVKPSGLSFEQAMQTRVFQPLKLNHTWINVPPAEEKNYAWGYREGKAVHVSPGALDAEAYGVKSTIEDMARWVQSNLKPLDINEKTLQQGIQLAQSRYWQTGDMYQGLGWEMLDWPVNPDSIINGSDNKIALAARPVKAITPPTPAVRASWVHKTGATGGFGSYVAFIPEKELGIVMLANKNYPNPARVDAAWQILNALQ
#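 AmpC (5.3 nM in the dispensed reagent) in 20 mM phosphate pH 7.0 with 0.01% (detergent screen) or 0.0001% Triton X-100 was preincubated with compounds for 15 min at room temperature. Nitrocefin was then added from an 800 uM solution, and hydrolysis was followed at 480 nm.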
# Pf growth 48h: Primary qHTS for delayed death inhibitors of the malarial parasite plastid, 48 hour incubation | P. falciparum luciferase growth in erythrocytes, 48 h | Potency, µM (series often up to 28.7 µM), without a hit: at the top dose activity change, negative = inhibition, most hits filed as inhibitors | 310,000 compounds, 5.9% hits
#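 Luminescence readout; reporter = integrated firefly luciferase in P. falciparum. RBC culture at 2% hematocrit, 0.1% parasitemia final, 37 C/5% CO2; decreased signal taken as growth inhibition.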
# HCV inh: qHTS Assay for Inhibitors of Hepatitis C Virus (HCV). Huh7.5.1 HCVcc-Cre infection, luciferase reporter, 44 h. Potency, µM (titrated, usually from 41.8 µM), inactives show top-dose activity change, negative = inhibition, actives largely listed as inhibitors. 340,000 compounds, 3.4% hits. AID 651820, 2012
#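 Antiviral activity was scored by luciferase reporter output from cells infected with HCVcc-Cre (~0.5 moi) in presence of compound, 44 h infection period, cells seeded 1,000/well 4 h prior.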
# AmpC inh detg: qHTS Inhibitors of AmpC Beta-Lactamase (assay with detergent); AmpC hydrolysis of nitrocefin, absorbance 480 nm, 0.01% Triton; Potency, µM (highest dose often 114 µM), for inactives: at the highest dose activity change, negative = inhibition, hits mostly inhibitors; P00811; 370,000 compounds, 0.041% hits; AID 485294, 2010;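 further: 0% = no-compound wells and -100% = no-enzyme wells; nearly all actives have a fitted effect of over 25% in size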
#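 20 mM phosphate pH 7.0 + 0.01% (detergent screen) or 0.0001% Triton X-100; 5.3 nM AmpC reagent; cpd preinc 15 min RT; nitrocefin (800 uM stock) to start; A480 q20 s × 4 min; Activity was normalised to no-enzyme and no-compound control wells.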
# Pf growth 96h: Primary qHTS for delayed death inhibitors of the malarial parasite plastid, 96 hour incubation; P. falciparum luciferase reporter growth, 96 h; Potency, µM (titrated, usually from 28.7 µM), inactives show at the top dose activity change, negative = inhibition, usual class: inhibitors; 320,000 compounds, 6.9% hits; AID 504834, 2011
#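 Infected RBCs, 2% Hct / 0.05% parasitemia final; luciferase-reporter P. falciparum; cpd 96 h, 37 C, 5% CO2; luciferase detection reagent; luminescence.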
# AMA1 RON2 block: qHTS for Inhibitors of AMA1-RON; Towards Development of Antimalarial Drug Lead: Primary Screen; 360,000 compounds, 0.2% hits; Plasmodium falciparum AMA1 (3D7) - RON2 peptide interaction; Potency, µM (highest dose often 58.2 µM), inactives show at the highest dose activity change, negative = inhibition, actives largely listed as inhibitors; AID 720542, 2013; AlphaScreen AMA1-biotinylated RON2 peptide binding;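 further: 0% = vehicle wells and -100% = peptide control; nearly all actives have a fitted effect of over 45% in size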
#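 AMA1 (3D7) with his tag at 25 nM final met compounds first, then biotinylated RON2 peptide at 25 nM; detection used donor plus acceptor beads, 10 µg/mL apiece, read by AlphaScreen after 30 min at room temperature.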
# Numbers without * were called inactive; ? = inconclusive; / = no result given; [ ] = remark or other dose. The call rests on the fitted dose curve; in most records, active means well fitted curve in the direction sought with a large enough effect; inconclusive means small, poorly fitted or top-dose-only effect, or another doubt; inactive means no such curve, though single readings can be large; an effect the other way counts as inactive or inconclusive. Unless noted, on the % scale 0 is the no-effect control and ±100 the full control effect; potency means the concentration at half of the fitted maximal effect.
SMILES,AmpC inh no detg,Pf growth 48h,HCV inh,AmpC inh detg,Pf growth 96h,AMA1 RON2 block
Oc1ccccc1N=Nc1ccccc1O,-20%,2.6µM*,0.89µM*,-2%,68%,-59%
COc1ccccc1CNc1ncnc2sccc12,-23%,-28%,?,2%,-25%,-5%
CC(C)c1ccc(NC(=S)NCc2ccc3c(c2)OCO3)cc1,-39%,-17%,-17%,5%,-30%,58%
CC(C(=O)N1CCCC1)N1CCN(S(=O)(=O)c2ccc(C(C)(C)C)cc2)CC1 (stereo not drawn),131%,0.83µM*,1%,-22%,0.47µM*,3%
CC(=O)c1c[nH]c(C(=O)NCC2CCCO2)c1 (stereo not drawn),-6%,11%,1%,-1%,46%,-6%
CCc1nc(Nc2ccncc2)c2oc3ccccc3c2n1,4%,13µM*,?,?,/,16%
COC(=O)C1CCN(C(c2ccccc2)c2sc3nc(-c4ccco4)nn3c2O)CC1 (stereo not drawn),/,/,/,1%,/,/
CC(C)(C)c1csc(NNC(=O)c2ccc(Br)cc2)n1,-28%,2.9µM*,?,3%,?,89%
O=C(NC1CCN(Cc2ccccc2)CC1)C1CCN(S(=O)(=O)c2ccccc2)CC1,11%,15%,?,4%,?,-7%
Cc1cc(=O)oc2cc(OC(C)C(=O)Nc3ccc(N4CCCCC4)cc3)ccc12 (stereo not drawn),12%,?,/,-9%,8%,-13%
CCC(=O)Oc1cc(C(C)(C)C)cc2cc(-c3nc(-c4ccc(OC)cc4OC)no3)c(=O)oc12,/,/,/,15%,/,/
COc1cccc(NC(=O)c2ccc(-n3cnnn3)cc2)c1,-13%,18%,-25%,-4%,4.1µM*,10%
CS(=O)(=O)N(CC(=O)Nc1ccccc1C(=O)N1CCOCC1)c1cccc(F)c1,308%,0%,18%,8%,2.6µM*,9%
COc1ccc2c(c1)sc1ncc(C(=O)NCc3cccc(Cl)c3)c(=O)n12,/,/,/,0%,/,/
CCCCNc1c(-c2ccc(OC)c(SC3CCCCC3)c2)nc2cc(C)ccn12,54%,9.3µM*,4µM*,6%,?,28%
O=C(Nc1ccc(NC(=O)c2cccs2)cc1)c1ccc(Cl)cc1,/,/,/,15%,/,/
O=C(CSC1=NCCS1)N1CCN(c2ccc(Cl)cc2)CC1,2%,1%,?,-1%,13%,-9%
CCN(CC(=O)Nc1ccc(S(=O)(=O)N2CCOCC2)cc1)Cc1ccccc1,115%,?,?,?,?,-8%
COc1ccc2c(c1)/C(=C/c1cnc[nH]1)C(=O)N2,-29%,?,?,?,5.2µM*,-20%
COc1ccc(C(C)=O)cc1COc1ccccc1[N+](=O)[O-],-18%,5%,6.3µM*,6%,8%,-2%
CCOC(=O)N/N=C\c1ccccc1OC/C=C/c1ccccc1,-39%,2.9µM*,?,-9%,83%,-1%
COc1cccc(N2C(=O)CSC23C(=O)N(CC(=O)NCc2ccc(C)cc2)c2ccccc23)c1 (stereo not drawn),/,/,/,-1%,/,/
CCOc1cc(CNn2cnnc2)cc(Br)c1OCC(=O)NC1CCCCC1,120%,?,16%,-1%,9.3µM*,-11%
CCc1nc(SCC(=O)Nc2ccc(NC(C)=O)cc2)n[nH]1,/,/,/,5%,/,/
O=C(NCc1ccccc1Cl)c1ccc(NC(=O)N2CCSc3ncccc32)cc1,/,/,/,0%,/,/
SMILES,AmpC inh no detg,Pf growth 48h,HCV inh,AmpC inh detg,Pf growth 96h,AMA1 RON2 block
O=C(N/N=C/c1ccc([N+](=O)[O-])o1)c1sc2ccccc2c1Cl,-34%,?,?,-1%,1.7µM*,30%
Fc1ccc(C(OCCN2CCN(CCCc3ccccc3)CC2)c2ccc(F)cc2)cc1,/,12µM*,/,/,-101%,/
COc1cccc(Cn2c(=O)n(-c3cc(C)cc(C)c3)c(=O)c3oc4ccccc4c32)c1,/,/,/,8%,/,/
O=C(NC1CCN(S(=O)(=O)c2ccccc2)CC1)C1CCCCC1,-10%,16%,17%,0%,-21%,11%
COc1ccc(CN2CCN(CCc3ccccc3)C(CCO)C2)c(O)c1 (stereo not drawn),41%,10µM*,11%,0%,18%,-4%
CS(=O)(=O)c1ccc(Cl)c(NC(=O)CSc2nc3ccccc3c(=O)n2CCCN2CCOCC2)c1,181%,?,-22%,-7%,7.4µM*,0%
COc1ccc(NC(=O)Cn2c(C)cc3ccccc3c2=O)c(OC)c1,/,/,/,2%,/,/
CN(C)c1ccc(CNC(=O)CCC(=O)N2Cc3ccccc3Oc3ncccc32)cc1,/,/,/,2%,/,/
O=C(CSc1nnc(-c2cccnc2)o1)c1cc2ccccc2oc1=O,-33%,7.4µM*,?,-3%,1%,16%
Cc1ccc(C)c(NC(=O)CN(C)C(=O)Cc2ccccc2)c1,-31%,-13%,35%,-4%,-34%,-24%
O=c1c2c(-c3cccs3)csc2ncn1-c1ccccc1,-46%,-15%,?,0%,12µM*,-4%
COc1ccc2cc(C(=O)NCc3ccc4c(c3)CCN4C(=O)c3ccc(F)cc3)[nH]c2c1,/,/,/,9%,/,/
COCCC1CCCCN1C(=O)c1cc(COc2ccc(-n3cncn3)cc2)on1 (stereo not drawn),89%,11%,10µM*,1%,?,7%
COc1cccc(C(=O)Nc2c(C(N)=O)oc3ccccc23)c1,7.1µM*,5%,?,?,2%,1%
CC(=O)NCCOC(=O)Nc1ccncc1,-21%,/,25%,-1%,-25%,-1%
COc1ccc(CN2CCN(C(=O)C3CCC(CNS(=O)(=O)c4ccccc4)CC3)CC2)c(OC)c1OC (stereo not drawn),206%,?,3.5µM*,-10%,?,29%
COc1ccccc1C(=O)NCc1nnnn1-c1ccc(C)c(C)c1,/,/,/,-7%,/,/
CCN1CCN(c2ncnc3c2cnn3-c2ccc(F)cc2)CC1,/,/,/,10%,/,/
CSc1nc2nc3c(cc2c(=O)[nH]1)C(O)Oc1ccc(C)cc1-3 (stereo not drawn),-12%,1.3µM*,-5%,-5%,?,-3%
Cc1ccc(C)c(-n2cc(CNC(C)Cn3cncn3)c(-c3ccccc3)n2)c1 (stereo not drawn),101%,13µM*,-4%,-7%,?,0%
CCOC(=O)c1cc2c(ccn2C)n1Cc1ccc(Cl)cc1,-27%,13%,6%,0%,0%,?
